Results: PubChem BioAssay (NCI)
This is part of a sample that, as a whole, favours compounds with a hit. Of some 83,000 tested, about 20% had one in any assay.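 The endpoint reported here, percent growth, reads 100 for growth as untreated, 0 for no net growth and -100 for all cells dead.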 The source made the active and inactive calls.

Tested on: NCI-H226 lung
Test: NCI-60 one-dose screen, 48 h (100 = growth as untreated, 0 = no growth, -100 = all killed)
Conditions: 10 µM unless noted
Experimental: Growth inhibition of the NCI-H226 human Non-Small Cell Lung tumor cell line is measured as a screen for anti-cancer activity. Cells are grown in 96 well plates and exposed to the test compound for 48 hours. Compounds are tested at a single concentration, which is 10^-5 M for most compounds. The reported endpoint is percent growth (GI% or GIPRCNT), where numbers from 0 - 100% represent growth inhibition, and numbers from -100% - 0 represent cell death. For example, a value of 40 represents 60% growth inhibition. A value of 0 means no net growth occurred over the course of the experiment. A value of -40 indicates 40% of cells at the beginning of the experiment died by the end of the experiment. A value of -100 means all cells are dead at the end of the experiment.
NCI-60 Human Tumor Cell Lines Screen was performed using the standard one-dose NCI protocol, which is described in more detail at https://dtp.cancer.gov/discovery_development/nci-60/default.htm.
Compounds with GIPRCNT values below 10 were considered active. Activity score was based on GIPRCNT using the following formula: […]
Score is 0 for GIPRCNT values of 100 or above, 50 for GIPRCNT values of 0, and 100 for GIPRCNT values of -100.

Compound | growth
O=C(Nc1cc(Cl)ccc1O)c1ccccc1Nc1ccnc(C(F)(F)F)c1 | 50.9% (inactive)
COc1ccc2c(O)c(/C=C3\N=Nc4ncccc43)oc2c1C[C@@H]1CCNC[C@H]1F | -4.38% (active)
COc1ccc2c(c1)C(C)Cc1c(ncnc1-n1cnc3cc(C)ccc31)N2C (stereo not given) | 60% (inactive)
COc1ccc(N/N=C/c2cn(-c3ccc(C(=O)O)cc3)nc2-c2cc3ccccc3oc2=O)cc1 | 75.3% (inactive)
CC1(C)CC[C@]2(CO)CC[C@]3(C)[C@](O)([C@H](O)C[C@@H]4[C@@]5(C)CCCNC(C)(C)[C@@H]5CC[C@]43C)[C@@H]2C1 | 106% (inactive)
CCN(CC)CCOc1ccc(Nc2ncc3cc(-c4c(Cl)cccc4Cl)c(=O)n(CCOC)c3n2)cc1 | 28% (inactive)
Cc1cc(C(=O)CCCC(=O)c2cc(C)c(O)c(C)c2)cc(C)c1O | 85% (inactive)
COCCn1cc(-c2nc(-c3cc4cccnc4n3C)cs2)c2ccccc21 | 60.9% (inactive)
N#Cc1nn(-c2cc(=O)[nH]c3ccc(Br)cc23)c(N)c1C#N | 98.4% (inactive)
CCN1C2CCC1/C(=C\c1ccccc1)C(=O)/C2=C/c1ccccc1 | 59.9% (inactive)
CS(=O)(=O)Nc1cc(-c2ccc3ncnc(Nc4ccc5c(cnn5Cc5ccncc5)c4)c3c2)cnc1Cl | 92% (inactive)
COc1ccc2cc(-c3nc4ccc(C)cn4c3NCc3ccco3)c(=O)[nH]c2c1 | 76.4% (inactive)
O=C(Oc1ccc2c(c1)sc1nc(-c3ccccc3)[nH]c(=O)c12)C(F)(F)F | 58.3% (inactive)
COc1ccc(CN2C(=O)OC(C)(COC(C)=O)C2=O)cc1 (stereo not given) | 98.1% (inactive)
COc1ccc(C(O)c2cc3c(N)c(C(=O)Nc4cccc5ccccc45)sc3nc2C)cc1 (stereo not given) | 18.6% (inactive)
Cc1cc(Cl)nc(N2CCN(CCNc3ccnc4cc(Cl)ccc34)CC2)n1 | 59.8% (inactive)
O=C(CSc1nnnn1-c1ccccc1)Nc1ccc(Oc2ccccc2)cc1 | 87.5% (inactive)
CN(C)CCCNC(=O)c1cncnc1Nc1ccc2c(ccn2Cc2cccc(F)c2)c1 | 99.4% (inactive)
Nc1c(Br)cc2c(c1Br)Cc1cc([N+](=O)[O-])ccc1-2 | 69% (inactive)
O=S(=O)(Nc1cc(Sc2nc3ccccc3s2)c(O)c2ccccc12)c1ccc2ccccc2c1 | 94.1% (inactive)

Compound | growth
Nc1ccc(-c2ccncc2)cc1NC(=O)N1CCCC1 | 98.1% (inactive)
CN1c2ccccc2S(=O)(=O)n2c(SCC(=O)Nc3nc4ccc(F)cc4s3)nnc21 | 113% (inactive)
CCOC(=O)NCCCC(=O)NCCc1ccccc1 | 96.3% (inactive)
Brc1ccc(Nc2nc(Nc3cnc4ccccc4c3)c3[nH]cnc3n2)cc1 | 64.1% (inactive)
O=C(Nc1cccnc1Nc1ccc(Cl)cc1)c1cn(Cc2cccc(Oc3ccccc3)c2)nn1 | 55.9% (inactive)
O=C(NCCCCCCNC(=O)OCc1ccc2c(Cl)cc(Cl)c(O)c2n1)OCc1ccc2c(Cl)cc(Cl)c(O)c2n1 | 1.25% (active)
CCC(C)(C)c1ccc(Nc2ccc(Nc3ccc(C(C)(C)CC)cc3)cc2)cc1 | 93% (inactive)
Cc1cn(C)cn1 | 108% (inactive)
CS(=O)(=O)c1ccc(-c2nc3ccccc3n2CC(=O)N/N=C/c2ccccc2)cc1 | 98.8% (inactive)
Oc1nc(NCc2ccccc2)sc1/C=C1\C=Nc2ncccc21 | 62.3% (inactive)
COc1ccc2c(c1)oc1c(C)c3c(c(C)c12)C(=O)N(CCOS(C)(=O)=O)C3=O | 106% (inactive)
C#Cc1cccc(Nc2ncnc3cc(NC(=O)CCl)ccc23)c1 | -42.2% (active)
COc1ccc(CNc2ccc3nc(NC(=O)CN4CCCCCC4)sc3c2)cc1 | 80% (inactive)
O=[N+]([O-])c1c(O)c(Cl)cc(Cl)c1Cl | 94.4% (inactive)
CS(=O)/C(C#N)=C\C=C\c1cccc(Cl)c1 (stereo not given) | 36.1% (inactive)
COc1cc(/C=C/C(=O)N2CCN(C(=O)c3cc(OC)c(OC)c(OC)c3)CC2)ccc1OCCCOc1cc2c(cc1OC)C(=O)N1CCC[C@H]1C=N2 | -8.72% (active)
Oc1c(I)cc(I)cc1CN(Cc1ccccn1)Cc1ccccn1 | 21.7% (inactive)
COC1C(O)CC(OC2CC(OC3CC(O[C@@H]4C(=O)c5c(cc6cc(OC7CC(OC8CC(O)C(O)C(C)O8)C(O)C(C)O7)c(C)c(O)c6c5O)CC4[C@H](OC)[C@@H](O)C(C)=O)OC(C)C3O)OC(C)C2O)OC1C (stereo not given in full) | -16.6% (active)
NS(=O)(=O)c1ccc(C(=O)NN2C(=O)c3ccccc3C2=O)cc1 | 111% (inactive)
CC(C)NS(=O)(=O)/N=C1\NC(=O)NC1=C(Cl)Cl | 95.3% (inactive)
